High-throughput results: PubChem, National Center for Advancing Translational Sciences (NCATS)
Most compounds without a hit are left out; they make up all but 2.8% or so of the library.
ATXN2 expr inh – reduces ATXN2 reporter expression in HEK-293 cells. HEK-293 ATXN2-luciferase reporter, luminescence, 24 h. Potency, µM (top dose mostly 57 µM), most hits filed as inhibitors. 360,000 compounds, 0.72% hits. AID 1745845; also: nearly all actives have a fitted effect of over 55% in size
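qHTS (up to 57 uM final) was run with 24 h compound exposure of reporter cells at 37 °C. Each well was multiplexed: SteadyGlo luminescence measured ATXN2-luciferase expression after a fluorogenic Gly-Phe-AFC viability readout (25 uM final).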
Six1-Eya2 blk – blocks human Six1 binding to Eya2 | 360,000 compounds, 0.56% hits | AlphaScreen GST-Six1/His-Eya2 binding, biochemical; stronger effect = lower value | activity change, % (concentration not given with the values) | AID 651725 | Q15475+O00167; in the data active = activity change below about -65%; inconclusive = mostly about -30% to -63%
Target sequence (O00167 whole entry, looked up): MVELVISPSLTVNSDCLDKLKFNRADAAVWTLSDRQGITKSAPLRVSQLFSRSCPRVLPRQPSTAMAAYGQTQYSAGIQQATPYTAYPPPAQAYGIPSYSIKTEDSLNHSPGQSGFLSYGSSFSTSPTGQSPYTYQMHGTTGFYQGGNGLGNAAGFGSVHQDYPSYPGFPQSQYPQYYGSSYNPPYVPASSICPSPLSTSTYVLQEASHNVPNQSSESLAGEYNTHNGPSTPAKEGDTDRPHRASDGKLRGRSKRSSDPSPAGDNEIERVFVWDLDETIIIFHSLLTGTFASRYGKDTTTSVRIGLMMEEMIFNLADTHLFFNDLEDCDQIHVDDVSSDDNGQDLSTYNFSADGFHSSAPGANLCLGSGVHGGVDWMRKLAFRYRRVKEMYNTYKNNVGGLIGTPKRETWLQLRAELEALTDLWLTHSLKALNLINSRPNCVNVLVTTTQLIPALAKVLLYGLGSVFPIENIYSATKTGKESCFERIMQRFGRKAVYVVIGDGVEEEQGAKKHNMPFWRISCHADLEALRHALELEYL
Target sequence (Q15475 whole entry, looked up): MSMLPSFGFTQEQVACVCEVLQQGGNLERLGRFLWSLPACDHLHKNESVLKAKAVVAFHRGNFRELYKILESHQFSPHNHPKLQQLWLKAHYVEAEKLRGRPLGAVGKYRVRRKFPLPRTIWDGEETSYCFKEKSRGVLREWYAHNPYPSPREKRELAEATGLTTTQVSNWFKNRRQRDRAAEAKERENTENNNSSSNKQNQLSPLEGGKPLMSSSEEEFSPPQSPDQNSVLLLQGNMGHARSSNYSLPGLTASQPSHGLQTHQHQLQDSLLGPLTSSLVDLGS
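AlphaScreen with GST-Six1 and His-Eya2 (5X mix: 250 nM and 500 nM), glutathione donor and nickel acceptor beads; buffer 50 mM Tris pH 8.0, 300 mM NaCl, 1 mM TCEP; 1 h at 37 C in the dark.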
HepG2 viability – kills HepG2 cells in TGF-b inhibitor counter-screen. HepG2 CAGA-GFP viability, ATP luminescence, 18 h. Potency, µM (titrated, usually from 46.1 µM), hits mostly cytotoxic. 410,000 compounds, 0.76% hits. AID 588856
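HepG2 CAGA-GFP cells (1000/well, DMEM with 1% FBS) received compound, then TGF-beta at 500 pg/mL final, and were incubated 18 hours at 37 degrees C. Viability was read by CellTiter-Glo luminescence. Media-only wells were set as complete cell-killing and DMSO as no toxicity.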
TGFb SMAD3 inh – inhibitors of TGF-b signaling. Potency, µM (highest dose often 46.1 µM), most hits filed as inhibitors. HepG2 CAGA-GFP TGF-b/SMAD3 reporter, GFP fluorescence, 18 h; TGF-beta stimulated, 500 pg/mL final. 410,000 compounds, 1.2% hits; also: nearly all actives have a fitted effect of over 65% in size
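Inhibition was scored as loss of TGF-beta-induced (500 pg/mL final, 18 hours, 37 degrees C) GFP in HEPG2 cells carrying a CAGA-GFP reporter, in DMEM with 1% FBS. Well GFP was summed per cell; Activity was normalised to unstimulated and stimulated DMSO wells, then concentration-response fitting.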
ATXN viability – reduces viability in counter-screen for ATXN expression inhibitors. Potency, µM (doses to about 56.7 µM), actives largely listed as cytotoxic. 400,000 compounds, 0.49% hits. S2 cells (HEK-293 line with an ATXN2-luciferase reporter) viability, CellTiter-Fluor protease fluorescence, 24 h. AID 651635; also: nearly all actives have a fitted effect of over 40% in size
CtBP-E1A inh – blocks the CtBP interaction with E1A | AlphaScreen GST-E1A/His-CtBP binding, 1536-well; stronger effect = lower value | activity change, % (test concentration not listed) | 340,000 compounds, 0.49% hits; in the data active = activity change below about -65%; inconclusive = mostly about -30% to -63%
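Protein mix (5X: 125 nM each GST-E1A, His-CtBP) was incubated with pinned compound 2 h at 37 deg C in dark, in 50 mM Tris pH 8.0 buffer with 300 mM NaCl. Glutathione donor and nickel acceptor beads followed; AlphaScreen signal read after 1 h.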
Numbers stand for hits; i = inactive; ? = inconclusive; nt = no result shown; ! = a repeat was not active; [ ] = dose if it differs, or a comment. Unless noted, calls follow the shape of the dose curve; as a rule, active = well fitted curve in the direction sought with a large enough effect; inconclusive = small, poorly fitted or top-dose-only effect, or another doubt; inactive = no such curve, though single readings can be large; an effect the other way counts as inactive or inconclusive.

SMILES	ATXN2 expr inh	Six1-Eya2 blk	HepG2 viability	TGFb SMAD3 inh	ATXN viability	CtBP-E1A inh
O=C(N/N=C/c1cc(Br)cc(Br)c1O)c1cccc(S(=O)(=O)N2CCOCC2)c1	i	-70	i	i	i	-94
CCCOc1cccc(C(=O)Nc2cc(-c3nc4ccccc4[nH]3)ccc2C)c1	?	nt	i	?	20µM	nt
CC(C)CCNC(=O)Nc1ccc2c(c1)N(C)C(=O)c1ccccc1S2	?	nt	i	22.4µM	35.5µM	nt
COc1cc2c(cc1OC)-c1cc(NC3CCCCCC3)nc(=O)n1CC2	i	-71	i	i	i	?
O=C(N/N=C/c1c(Cl)nc2ccccn2c1=O)c1cccnc1	nt	-69	i	?	i	i
O=c1cc(C(F)(F)F)nc(-n2[nH]c3c(c2=O)CCCC3)[nH]1	i	-85	i	i	i	-88
O=C(OCC(COC(=O)c1cccnc1)(COC(=O)c1cccnc1)COC(=O)c1cccnc1)c1cccnc1	i	nt	nt	nt	i	nt
CC(C)(CNC(=O)c1cnn(-c2ncc3c(n2)-c2ccccc2CC3)c1C1CC1)N1CCOCC1	nt	nt	nt	nt	i	nt
CC(=O)c1ccc(Nc2cc(C)nc3c(C)cc(C)cc23)cc1	?	i	i	11.2µM	nt	i
N#C/C(C(=O)N1CCOCC1)=C1\Nc2ccccc2S1	i	i	i	i	i	i
CC1=C(C(=O)Nc2ccc(C)cc2C)C(c2ccc(O)cc2)n2nc(SCC(=O)c3ccc(C)cc3)nc2N1 (configuration not stated)	i	nt	i	i	i	nt
Cc1c(C(=O)O/N=C(\N)c2ccccn2)cccc1[N+](=O)[O-]	i	i	i	i	i	i
O=C(O)c1ccccc1-c1ccc(/C=c2\sc3nc4cc(Br)cnc4n3c2=O)o1	i	-81.0	i	i	i	?
COc1cccc(CNC(=O)c2[nH]c3cc(C)ccc3c2Sc2ccccc2)c1	i	nt	i	i	?	nt
CC(=O)N[C@H]1[C@@H]([C@H](O)[C@H](O)CO)OC(C(=O)O)=C[C@@H]1N=C(N)N	i	nt	nt	nt	nt	nt
CN(C)c1ccc(/C=C/c2nc3ccccc3s2)c(Cl)c1	nt	nt	i	i	nt	nt
Cc1ccc(/C=N/n2c(-c3ccccn3)n[nH]c2=S)o1	nt	i	i	i	nt	nt
Cc1ccc2c(c1)COc1c3ccc(C(=O)O)cc3nn1-2	7.94µM	i	i	i	i	i
CCc1ccccc1NC(=O)COC(=O)c1cn(CC)c2nc(C)ccc2c1=O	i	nt	i	i	i	nt
COc1ccc(Nc2cc3n(c(=O)n2)CCc2cc(OC)c(OC)cc2-3)c(C)c1	nt	?	i	i	i	nt
CCN(CC)c1cc(C)c(/C=C/c2ccnc3ccccc23)cc1C	nt	nt	i	i	nt	nt
CC[C@@]1(O)C(=O)OCc2c1cc1n(c2=O)Cc2cc3cc(O)ccc3nc2-1	0.0385µM	nt	nt	nt	nt	nt
O=C(NCc1cc(C(F)(F)F)ccc1Cl)c1cccc2c1C(=O)c1ccc(N3CCC(N4CCCCC4)CC3)cc1S2(=O)=O	25.1µM	i	15.8µM	?	?	i
Cc1ccc(NC(=O)c2ccoc2C)cc1C	i	i	i	i	i	i
CC(C)CCNC(=O)C1CCN(C(=O)c2cc3sccc3n2Cc2ccc(Cl)cc2)CC1	nt	nt	i	6.31µM	nt	nt
SMILES	ATXN2 expr inh	Six1-Eya2 blk	HepG2 viability	TGFb SMAD3 inh	ATXN viability	CtBP-E1A inh
COc1ccccc1-c1cnc(C(O)c2ccccc2)[nH]1 (configuration not stated)	i	i	i	i	i	i
O=C(Nc1ccc(N2CCCCC2)cc1)c1ccccn1	1.78µM	i	i	i	i	i
CSc1ccc(CCNC(=O)C2CCN(c3nc4ccccc4nc3C(F)(F)F)CC2)cc1	i	nt	i	?	i	nt
CC/C(=N\Nc1ccccc1[N+](=O)[O-])c1ccc(O)cc1	i	?	i	?	?	-71.4
CC(C)c1ccc(C(=O)NCCCN2CCN(CCCNC(=O)c3ccc(C(C)C)cc3)CC2)cc1	i	i	18µM	14µM	?	i
Cc1cccnc1C(c1ccc(F)cc1)N(C)C(=O)C1CCN(CCOc2ccc(Cl)cc2Cl)CC1 (configuration not stated)	32µM	i	i	?	28µM	i
CCN(CC)S(=O)(=O)c1cc(-c2nnc(Nc3ccc(OC)c(C(N)=O)c3)c3ccccc23)ccc1C	?	nt	i	i	i	nt
COc1ccc(CCNC(=O)CSc2n[nH]c(-c3ccccc3Cl)n2)cc1OC	nt	nt	i	i	nt	nt
Cc1cccc(C(=O)Oc2c(Br)cc(Br)cc2/C=N/NC(=O)c2ccncc2)c1	i	i	i	i	i	i
CN1CCN(CC(O)COC(c2ccc(Cl)cc2)c2ccc(Cl)cc2)CC1 (configuration not stated)	nt	i	10µM	?	i	nt
CCCc1ccc(S(=O)(=O)N2CCC(c3nnc(-c4cccc(C)c4)o3)CC2)cc1	10µM	nt	i	?	nt	nt
O=C(CNC(=O)c1ccccc1F)N/N=C/c1cc(Br)ccc1OC(=O)/C=C/c1ccco1	?	-89.8	i	i	i	-91.9
Cc1cccc(Cn2cccc2CNS(=O)(=O)c2ccc(Br)cc2)c1	?	nt	i	15.8µM	?	nt
Cc1c(C(=O)N(CCO)C(C)C)cnn1-c1ncc2c(n1)-c1ccccc1CCC2	nt	nt	nt	nt	i	nt
O=C(O)CSCC(=O)N(c1ccccc1)c1ccccc1	i	i	i	i	i	i
O=C(N/N=C/c1cc([N+](=O)[O-])ccc1O)c1ccc(COc2ccc3c(c2)CCC3)o1	7.94µM	i	i	4.47µM	?	i
CCc1ccc(NC(=O)CSc2ccc(-c3ccccn3)nn2)cc1	?	?	i	?	?	?
COC1=C(Br)C(=O)c2ncccc2C1=O	15µM	?	i	?	24µM	?
CCCCCCCCSC1=CC(=O)C(OC)=C(OC)C1=O	nt	i	7.08µM	10µM	?	i
S=c1[nH]nc(-c2ccccn2)n1/N=C/c1cccc2ccccc12	i	-67.5	i	i	i	?
Cc1nc(Nc2ccncc2)c2oc3ccccc3c2n1	?	?	i	i	?	i
Oc1ccccc1N=Nc1ccccc1O	nt	-86	i	?	0.89µM	nt
COc1ccc(-c2cc(C(F)(F)F)c3c(n2)sc2c(O)cc(=O)[nH]c23)c(OC)c1	i	?	2.2µM	i	i	?
CCc1nc2c(OCc3ccc(Cl)cc3Cl)cccn2c1N(C)C(C)=O	18µM	i	i	?	nt	i
COc1cccc(C2(CC(=O)N3CCC(c4nc5ccccc5o4)CC3)CC(=O)N(C)C2=O)c1 (configuration not stated)	nt	nt	nt	nt	i	nt
Cc1ccc(C)c(NC(=O)c2nc(S(=O)(=O)Cc3ccc(F)cc3)ncc2Cl)c1	nt	nt	3.5µM	3.5µM	nt	nt
